Data published in PubChem BioAssay AID1446 (The Scripps Research Institute Molecular Screening Center, 2008).
The campaign covered roughly 220,000 compounds. About 2,400 (1.1%) were called active. The sample holds actives, similar compounds and a random draw of the others, so the mix is not that of the screen. Values without a mark were called inactive.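 How the source made its calls: active means inhibition above the campaign mean plus 3 SD over all tested compounds (cut at about 24% in these data); inactive means the rest.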

Experiment: reduced viability of JAK2V617F-dependent Ba/F3 cells, primary screen, JAK2V617F inhibitor project, cell-based, Ba/F3 EpoR-JAK2V617F, luminescence (AID 1446);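 further: cytokine-independent growth of Ba/F3 cells driven by EpoR plus mutant JAK2; 0% = DMSO-treated cells and 100% = JAK inhibitor I control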
Conditions: ATP luminescence, at 5.6 µM, stronger effect = higher value
`Oc1ccc2ccccc2c1C=Nc1ccccc1` showed an inhibition of 0.08%. Compound `CC(=O)NC(Cc1ccc(F)c(F)c1)C(=O)NC1CCN(c2nnnn2-c2ccccc2)CC1` (stereo not drawn) has an inhibition of 1.68%. With `CC(=O)Nc1cccc(OCC(=O)/C=C2\N(C)c3ccccc3C2(C)C)c1` the inhibition was 37.5% (active). In the case of `c1ccc(Cc2cc[n+](Cc3ccccc3)cc2)cc1`, the inhibition is reported as 52.6% (active). In the case of `CC1(C)C2CC=C(/C=N/NC(=O)c3ccc(Cl)cc3)C1C2` (stereo not drawn), the inhibition is reported as -0.76%. `Cc1cc(C)c(NC(=S)N2CCCC2C(=O)O)c(C)c1` (stereo not drawn) gave an inhibition of -0.43%. With `Cc1ccc(N2C(=O)CN=C2Nc2nc(C)cc(C)n2)cc1` the inhibition was -0.62%. With `Fc1ccc2[nH]c3c(N4CCN(Cc5ccc6c(c5)OCO6)CC4)ncnc3c2c1` the inhibition was 37.1% (active). With `CCCCCCCCn1c2c(c(=N)c3c1CCC3)CCCC2` the inhibition was 101% (active). With `COc1ccc(Nc2nc(-c3ccccc3)cs2)cc1` the inhibition was 1.67%. In the case of `CN(NC(=O)c1ccccc1F)c1nc(C(F)(F)F)nc2ccccc12`, the inhibition is reported as 73.2% (active). Compound `Cc1nn(-c2ccccc2)c(NC(=O)c2cccs2)c(-c2ccc(Cl)cc2)c1=O` has an inhibition of -2.34%. For `CCCOC(=O)c1[nH]c2c(c1C)C(=O)CC(c1cccs1)C2` (stereo not drawn), the inhibition was 74.3% (active). `O=C(NNC(=O)c1ccccc1[N+](=O)[O-])Nc1ccccc1C(F)(F)F` gave an inhibition of -0.76%. Work on `O=c1[nH]c(CSc2ccccc2)nc2c1oc1ccccc12` yielded an inhibition of -0.61%. `O=C(Nc1ccccc1)Nc1ccc(C(F)(F)F)cn1` gave an inhibition of 2.61%. Work on `Cn1c(-c2ccc(F)cc2)cnc1SCC(=O)NNC(=O)Cc1ccccc1` yielded an inhibition of 0.3%. With `CCOC(=O)c1ccccc1NS(=O)(=O)c1ccc(OC)cc1` the inhibition was -0.82%. In the case of `Cc1ccc(NC(=O)CC(=O)Nc2ccc(C)cc2)cc1`, the inhibition is reported as -3.42%. In the case of `O=C(CCCn1c(=O)c2sccc2n(CC(=O)NCC2CCCO2)c1=O)NCc1ccco1` (stereo not drawn), the inhibition is reported as -0.32%. Compound `Cc1c(Cl)c([N+](=O)[O-])nn1CCCC(=O)NC(C)c1ccccc1` (stereo not drawn) has an inhibition of 0.46%. With `CCc1cc(C(=O)c2ccc(OC)cc2)c(NC(=O)CN2CCN(C)CC2)s1` the inhibition was -1.89%. With `Cc1cccc(-[n+]2c(-c3cccc(Br)c3)[nH]c3nc4ccccc4nc32)c1` the inhibition was -1.46%. Compound `CC(C)(CCl)C(=O)Nc1ccc(Sc2ccc(F)cc2)cc1` has an inhibition of -2.48%. Work on `O=C(CNc1ccc(F)cc1F)NC(=O)NCc1ccco1` yielded an inhibition of 4.79%. `CC1CCN(S(=O)(=O)c2ccc(S(=O)(=O)NCc3cccnc3)cc2)CC1` showed an inhibition of 0.32%. `CCN(CC)c1ccc(/C=N/Nc2nc(C)cc(C)n2)c(O)c1` showed an inhibition of 2.26%. Compound `COc1ccc(-c2csc(Nc3ccccn3)n2)cc1` has an inhibition of -3.7%. Compound `COc1cc2c(cc1O)[C@H](Cc1ccc(Oc3cc(C[C@@H]4NCCc5cc(OC)c(O)cc54)ccc3O)cc1)NCC2` has an inhibition of 1.92%. For `O=c1cc(-c2ccccc2)[nH]c2cc(F)ccc12`, the inhibition was 70.7% (active). In the case of `COc1ccccc1NC1=NC(c2ccc(Cl)cc2)N=C(N)N1` (stereo not drawn), the inhibition is reported as 84.9% (active). `CCC(=O)Nc1nc2ccccc2n1Cc1ccccc1C` showed an inhibition of -0.24%. `C/C(=N\NC(=O)c1cccc(N2CCCC2=O)c1)c1ccc(N)cc1` showed an inhibition of 0.87%. `Cc1nnsc1C(=O)NCc1c(F)cccc1Cl` gave an inhibition of 1.93%. Compound `CC(C)CC(COCc1ccc(Cl)cc1)N1CCN(C(=O)c2ccc(C(F)(F)F)cc2)CCC1=O` (stereo not drawn) has an inhibition of -1.84%. `S=c1[nH]nc(-c2ccccc2)n1/N=C/c1c[nH]c2ccccc12` gave an inhibition of -2.71%. For `CC(=O)c1ccc(NC(=O)CSC(=S)N2CCCC2)cc1`, the inhibition was -0.78%. `CCOC(=O)c1ccc(N=C2SC(C(=O)NC)CC(=O)N2CCc2ccccc2)cc1` (stereo not drawn) gave an inhibition of 1.63%. In the case of `COc1ccc(C(=O)Nc2ccc(N3CCC(C)CC3)cc2)cc1Br`, the inhibition is reported as 1.71%. `CC(C)(C)NC(=O)c1ccc(Cn2cc(C(F)(F)F)ccc2=O)cc1` gave an inhibition of 0.95%. With `O=C(/C=C/c1ccc(OCc2c(F)cccc2Cl)cc1)N1CCOCC1` the inhibition was 64.4% (active). For `Cc1cc2ccccn2c1C(=O)c1cccc(S(=O)(=O)N2CCOCC2)c1`, the inhibition was -0.04%. In the case of `COc1cc(/C=C2/C(=O)ON=C2C)ccc1OCc1cccc(F)c1`, the inhibition is reported as 67.1% (active). `CC(C)(C)c1cc(P(=O)(c2ccccc2)c2ccccc2)ccc1O` gave an inhibition of -0.07%. For `O=C(Nc1ccccc1-c1ccccc1)c1cccs1`, the inhibition was 6.54%. In the case of `O=C(O)CCC(=O)Nc1nc2ccc([N+](=O)[O-])cc2s1`, the inhibition is reported as 3.19%. `O=C(c1cn(-c2ccccc2)nc1-c1cc2ccccc2oc1=O)N1CCOCC1` showed an inhibition of -0.6%. Work on `CSCC(NS(=O)(=O)c1ccc(C)cc1)C(=O)O` (stereo not drawn) yielded an inhibition of -0.95%. `CCc1ccc(CN(C)Cc2nc(Cc3ccccc3)no2)nc1` gave an inhibition of 1.45%. With `Cc1nc(C(=O)N2CCCC(C(=O)c3ccc(Cl)cc3)C2)cs1` (stereo not drawn) the inhibition was -2.53%. In the case of `CCOc1cc(C(=O)N2CCc3cc(OC)c(OC)cc3C2)ccc1OC(F)F`, the inhibition is reported as 82.7% (active). With `CCn1c(/C=C/c2ccc([N+](=O)[O-])o2)nc2ccccc2c1=O` the inhibition was 40.5% (active). Work on `Cc1ccccc1NC(=O)CN1C(=O)N/C(=C\c2cccn2-c2cccc(C(=O)O)c2)C1=O` yielded an inhibition of 0.8%. For `Cc1n[nH]c(=O)n1-c1ccc(C(C)C)cc1`, the inhibition was 0.05%. In the case of `Cc1cc(Oc2ccccc2)nc(N2CCOCC2)n1`, the inhibition is reported as 1.31%. Work on `CCOC(=O)C1(S(=O)(=O)c2ccccc2)CCN(Cc2ccccc2)CC1` yielded an inhibition of 0.13%. In the case of `O=C1N/C(=C/c2cccn2-c2ccccc2)C(=O)N1c1cccc(Cl)c1`, the inhibition is reported as 51.8% (active). In the case of `CC(C)(C)c1ccc(Oc2ccc(N)cc2)cc1`, the inhibition is reported as 33.3% (active). Compound `Cc1ccc(NC(=O)Nc2ccccc2)c(Br)c1` has an inhibition of 1.27%. `COc1ccc(CCNC(=O)C(=O)NCC2CCNCC2)cc1OC` showed an inhibition of -3.6%. Work on `O=C(C[n+]1cc(-c2ccc(Cl)c(Cl)c2)n2c1CCC2)c1cccs1` yielded an inhibition of 4.8%. Compound `Cc1nc2ccc(C(=O)O)cc2[nH]1` has an inhibition of -7.6%. Work on `COc1ccccc1Nc1nc(N)nc(CN(C)C2CCCCC2)n1` yielded an inhibition of -3.54%. With `O=C(Cn1nc(CNc2ccc(Cl)cc2)[n+]2c1CCCCC2)c1ccc(Cl)cc1` the inhibition was 1.65%. With `Cn1cnc(C(F)(F)F)c1-c1ccc([N+](=O)[O-])cc1` the inhibition was -0.95%. With `Cc1cc2oc(C(=O)Nc3c(C)n(C)n(-c4ccccc4)c3=O)c(C)c2cc1Cl` the inhibition was -1.25%. In the case of `Cn1cc(C(=O)NCc2ccccc2F)cn1`, the inhibition is reported as -6.67%. With `COc1ccc(NS(=O)(=O)c2ccc(Oc3c(C#N)cccc3C#N)cc2)cc1` the inhibition was 40.8% (active). With `O=C(CSc1nnc(SCc2ccc(F)cc2)s1)Nc1ccc(C(=O)O)cc1` the inhibition was -3.83%. `C=CCNC(=O)CSc1nc2scc(-c3ccco3)c2c(=O)n1CC=C` gave an inhibition of -2.22%. Compound `COc1ccc(C2c3ccc(O)cc3Oc3ncn(CCCO)c(=N)c32)cc1OC` (stereo not drawn) has an inhibition of -1.6%. With `CC1CCCN(S(=O)(=O)c2ccc(C(=O)Nc3nnc(-c4ccncc4)o3)cc2)C1` (stereo not drawn) the inhibition was -1.33%. In the case of `Cc1ccccc1-c1nc(C#N)c(NCc2ccco2)o1`, the inhibition is reported as 0.66%. With `Cc1ccc(NC(=O)CC2S/C(=N/N=C3\CCCc4ccccc43)NC2=O)cc1` (stereo not drawn) the inhibition was -2.25%. In the case of `CCOC(=O)C1=C(N)N2C(=O)C(C)SC2=C(C(=O)OCC)C1c1cc(OC)c(OC)c(OC)c1` (stereo not drawn), the inhibition is reported as 80.7% (active). `Cn1c(N)c(C(=O)COC(=O)/C=C/c2ccc(OC(F)F)cc2)c(=O)n(C)c1=O` gave an inhibition of 2.97%. Work on `CC(NC(=O)Nc1ccccc1)C(c1cccs1)N1CCN(c2ccccc2)CC1` (stereo not drawn) yielded an inhibition of -1.45%. Work on `Cc1cc(C)cc(OCC(=O)Nc2ccc(S(=O)(=O)Nc3ccccn3)cc2)c1` yielded an inhibition of -4.41%. Work on `CN(C(=O)CSc1nnc(-c2n[nH]c3ccccc23)o1)c1ccccc1` yielded an inhibition of 2.55%. With `CC[C@H]1CN2CCc3cc(OC)c(OC)cc3[C@@H]2C[C@@H]1C[C@H]1NCCc2cc(OC)c(OC)cc21` the inhibition was 101% (active). For `CCCOc1ccccc1C1CC(=O)Nc2cc3c(cc21)OCO3` (stereo not drawn), the inhibition was 74.4% (active). `Cc1cc(N/N=C\c2ccc(Br)cc2)nc(-n2nc(C)cc2C)n1` gave an inhibition of -1.35%. Work on `COCCCNC(=O)C1CCN(c2ccc(N3CCOCC3)nn2)CC1` yielded an inhibition of -2.04%. `Cn1c(SCC(=O)Nc2ccc(Cl)cc2)nc(O)cc1=O` showed an inhibition of -1.33%. `Cc1ccc(OCC(=O)N/N=C/c2ccncc2)cc1` showed an inhibition of -1.35%. `Cc1ccc(C(=O)NN(CCC#N)C2=NS(=O)(=O)c3ccccc32)cc1` showed an inhibition of -4.16%. Compound `CC(=O)c1sc(NC(=O)c2cccc3ccccc23)nc1C` has an inhibition of -0.63%. In the case of `COc1ccccc1N1CCN(CCCCOc2ccc(F)cc2)CC1`, the inhibition is reported as -1.67%. `O=C(Nc1ccccc1Cl)c1ccc2nsnc2c1` gave an inhibition of 0.05%. `Cc1ccc(CNC(=O)CCNC(=O)Cn2ccc3ccccc3c2=O)cc1` showed an inhibition of 0.07%. With `Nc1nc(SC23CC4CC(CC(C4)C2)C3)ns1` the inhibition was -4.14%. For `CC(=O)N1CCN(S(=O)(=O)c2c(F)cc(F)c(Cl)c2F)CC1`, the inhibition was -1.72%. Work on `CCc1nnc(NC(=O)CSc2nnnn2-c2cccc(C(C)=O)c2)s1` yielded an inhibition of -3.92%. For `COc1ccc(Cn2c(-c3ccc(Cl)cc3)c[n+]3ccccc23)cc1`, the inhibition was 88.9% (active). With `CN(Cc1cccnc1)C(=O)c1cc(COc2ccc3ncccc3c2)on1` the inhibition was 54.2% (active). `O=C(c1ccc(OC2CCN(Cc3ccccn3)CC2)cc1)N1CCCCCC1` showed an inhibition of -0.65%. Compound `CC(=O)c1cnc(-c2ccccc2)s1` has an inhibition of -0.87%. `CC(=O)NC(=S)Nc1ccc(NC(=S)NC(=O)c2ccc([N+](=O)[O-])cc2)cc1` gave an inhibition of -4.8%.
